Reference: PubChem BioAssay AID1159580 (chemical genetic matrix, 2015)
About 2,000 (36%) of roughly 5,500 compounds were called active. Roughly 18% stayed inconclusive and do not appear here. Rule as the data show it: active = normalized growth mostly below about 0.91 (no sharp cut-off); inconclusive = no clear call, values can overlap the other calls; inactive = mostly above about 0.92. Some of the results follow.

Test: chemical genetic growth profiling, strain panel (AID 1159580);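 also: tested at 20 µM; growth read once vehicle control cultures reached saturation at 30 °C; 1 = growth at the plate median or of vehicle wells; lower values mean less growth of the strain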
Conditions: S. cerevisiae deletion strains, growth OD
[1] = locus YDL101C, strain DUN1, hits give low values
[2] = locus YHR030C, strain SLT2, hits give low values
[3] = locus YAL013W, strain DEP1, hits give low values
[4] = locus YDR150W, strain NUM1, hits give low values
[5] = locus YGR078C, strain PAC10, hits give low values
[6] = locus YJR075W, strain HOC1, hits give low values
[7] = locus YMR263W, strain SAP30, hits give low values
[8] = locus YMR307W, strain GAS1, hits give low values
[9] = locus YNL128W, strain TEP1, hits give low values
[10] = locus YNL153C, strain GIM3, hits give low values
[11] = locus YPL055C, strain LGE1, hits give low values
[12] = locus YPL241C, strain CIN2, hits give low values
[13] = locus YAL040C, strain CLN3, hits give low values
[14] = locus YER002W, strain NOP16, hits give low values
[15] = locus YNL175C, strain NOP13, hits give low values
[16] = locus YNL197C, strain WHI3, hits give low values
[17] = locus YNL224C, strain SQS1, hits give low values
[18] = locus YOR083W, strain WHI5 (second series), hits give low values
[19] = locus YCL061C, strain MRC1 (second series), hits give low values
[20] = locus YDR363W, strain ESC2, hits give low values
[21] = locus YGR229C, strain SMI1, hits give low values

Measured: normalized growth

O=C(c1csc(-c2ccc(Cl)cc2)c1)N1CCCCC1
active: [2] 0.588 | locus YLR113W, strain HOG1, hits give low values 0.711 | locus YPL256C, strain CLN2, hits give low values 0.766
inactive: locus YAR019C, strain CDC15, hits give low values 0.95 | locus YBL105C, strain PKC1, hits give low values 0.953 | locus YBR135W, strain CKS1, hits give low values 0.943 | locus YBR136W, strain MEC1, hits give low values 0.952 | locus YBR160W, strain CDC28, hits give low values 0.944 | locus YDL017W, strain CDC7, hits give low values 0.957 | locus YDL028C, strain MPS1, hits give low values 0.951 | [1] 0.946 | locus YDL108W, strain KIN28, hits give low values 0.953 | locus YDL132W, strain cdc53, hits give low values 0.941 | locus YDL214C, strain PRR2, hits give low values 0.849 | locus YDR052C, strain DBF4, hits give low values 0.952 | locus YDR054C, strain cdc34, hits give low values 0.935 | locus YDR226W, strain ADK1, hits give low values 0.948 | locus YDR477W, strain SNF1, hits give low values 0.851 | locus YER123W, strain YCK3, hits give low values 0.83 | locus YER133W, strain GLC7, hits give low values 0.857 | locus YFL009W, strain cdc4, hits give low values 0.942 | locus YFL029C, strain CAK1, hits give low values 0.944 | locus YFR003C, strain YPI1, hits give low values 0.96 | locus YFR019W, strain FAB1, hits give low values 0.882 | locus YFR028C, strain CDC14, hits give low values 0.948 | locus YGR040W, strain KSS1, hits give low values 0.844 | locus YGR052W, strain FMP48, hits give low values 0.918 | locus YGR092W, strain DBF2, hits give low values 0.834 | locus YHR079C, strain IRE1, hits give low values 0.785 | locus YHR082C, strain KSP1, hits give low values 0.831 | locus YHR205W, strain SCH9, hits give low values 0.801 | locus YIL147C, strain SLN1, hits give low values 0.948 | locus YJL095W, strain BCK1, hits give low values 0.714 | locus YJL128C, strain PBS2, hits give low values 0.878 | locus YJL157C, strain FAR1, hits give low values 0.838 | locus YJR016C, strain ILV3, hits give low values 0.954 | locus YJR066W, strain TOR1 (second series), hits give low values 0.764 | locus YJR066W, strain TOR1, hits give low values 0.759 | locus YKL048C, strain ELM1, hits give low values 0.904 | locus YKL067W, strain YNK1, hits give low values 0.857 | locus YKL101W, strain HSL1, hits give low values 0.884 | locus YKL193C, strain SDS22, hits give low values 0.951 | locus YKL203C, strain TOR2, hits give low values 0.868 | locus YLR133W, strain CKI1, hits give low values 0.862 | locus YLR403W, strain SFP1, hits give low values 0.79 | locus YML070W, strain DAK1, hits give low values 0.847 | locus YMR001C, strain CDC5, hits give low values 0.94 | locus YMR205C, strain PFK2 (second series), hits give low values 0.866 | locus YMR277W, strain FCP1, hits give low values 0.944 | locus YNL006W, strain LST8, hits give low values 0.953 | locus YNL020C, strain ARK1, hits give low values 0.84 | locus YNL161W, strain CBK1, hits give low values 0.953 | locus YNL183C, strain NPR1, hits give low values 0.801 | locus YNL207W, strain RIO2, hits give low values 0.928 | locus YNL222W, strain SSU72, hits give low values 0.958 | locus YNL307C, strain MCK1 (second series), hits give low values 0.845 | locus YOL078W, strain AVO1, hits give low values 0.948 | locus YOL136C, strain PFK27, hits give low values 0.823 | locus YOR061W, strain CKA2, hits give low values 0.803 | locus YOR119C, strain RIO1, hits give low values 0.903 | locus YOR231W, strain MKK1, hits give low values 0.797 | locus YOR329C, strain SCD5, hits give low values 0.954 | locus YPL031C, strain PHO85, hits give low values 0.815 | locus YPL153C, strain RAD53, hits give low values 0.831 | locus YPL204W, strain HRR25, hits give low values 0.812 | locus YPL209C, strain IPL1, hits give low values 0.956 | locus YPR025C, strain CCL1, hits give low values 0.944 | locus YPR106W, strain ISR1, hits give low values 0.95 | locus YPR111W, strain DBF20, hits give low values 0.935 | strain NNK1, hits give low values 0.93 | strain TSCII, hits give low values 0.942

O=C(c1c(F)cccc1F)N1CCN(C(=O)c2c(F)cccc2F)CC1
inactive: [3] 1.01 | locus YBR229C, strain ROT2, hits give low values 0.987 | [1] 1 | locus YDL134C, strain PPH21, hits give low values 0.973 | [4] 1.02 | locus YEL061C, strain CIN8, hits give low values 0.945 | [5] 1.02 | [2] 1.11 | locus YHR087W, strain rtc3, hits give low values 0.98 | locus YJL187C, strain SWE1, hits give low values 1 | locus YJR043C, strain POL32, hits give low values 1.02 | [6] 0.988 | locus YKL190W, strain CNB1, hits give low values 0.984 | locus YLR039C, strain RIC1, hits give low values 1.09 | locus YLR058C, strain SHM2 (second series), hits give low values 0.985 | locus YLR085C, strain ARP6, hits give low values 0.951 | locus YLR262C, strain YPT6, hits give low values 1.06 | locus YML094W, strain GIM5, hits give low values 0.996 | locus YMR219W, strain ESC1, hits give low values 1 | [7] 0.99 | [8] 0.964 | [9] 0.978 | [10] 1.02 | locus YNL298W, strain CLA4 (second series), hits give low values 0.962 | locus YNL322C, strain KRE1, hits give low values 0.99 | locus YNR030W, strain Alg12, hits give low values 0.976 | [11] 0.98 | [12] 1.01 | locus YPR135W, strain CTF4, hits give low values 1.01

NC(CCCCCP(=O)(O)O)C(=O)O (stereo unspecified)
inactive: [13] 0.977 | [4] 0.989 | [14] 0.973 | [15] 1 | [16] 0.992 | [17] 1.01 | [18] 0.983 | [11] 0.999 | [12] 0.98

CCCCCCCCCCCCCCCCCC(=O)NCC(COP(=O)([O-])OCC[N+](C)(C)C)OCC (stereo unspecified)
active: [13] 0.0918 | [19] 0.0501 | [4] 0.0538 | [20] 0.0807 | [14] 0.0757 | [21] 0.0622 | [6] 0.0689 | [7] 0.0519 | [8] 0.0635 | [9] 0.0936 | [10] 0.0918 | [15] 0.0883 | [16] 0.0927 | [17] 0.0836 | [18] 0.116 | [12] 0.0483

CCCCCCCCCCCCCCCCCCNC(=O)OCC(COP(=O)([O-])OCC[n+]1ccsc1)OC (stereo unspecified)
inactive: [3] 0.983 | [13] 1 | [19] 1 | [20] 1.03 | [14] 1.01 | [21] 0.936 | [7] 1 | [8] 0.968 | [15] 1.03 | [16] 1.06 | [17] 1.03 | [18] 1.01 | [11] 1.04 | [12] 1.01

CCCCCCCCCCCCCCCC(=O)NCC(COP(=O)([O-])OCC[N+](C)(C)C)OCC (stereo unspecified)
active: [13] 0.322 | [19] 0.155 | [4] 0.0974 | [20] 0.165 | [14] 0.0938 | [7] 0.619 | [15] 0.0862 | [16] 0.373 | [17] 0.151 | [18] 0.223 | [11] 0.109
inactive: [5] 0.971
